Screening results as filed in PubChem.
CDK5 inh: blocks human CDK5/p35 kinase activity. actives 0.01% (n = 330,000). Q00535+Q15078. AID 488839. Recombinant CDK5/p35, ADP-Glo luminescence, 60 min. inhibition, % at 10 µM;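 active = highest replicate inhibition of at least 50% and at least 75% of replicates reaching 50%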
NSD2 HMT inh: NSD2 (human) methyltransferase inhibition. O96028. NSD2 peptide methylation, AlphaScreen, 120 min. inhibition, % at 12.5 µM. actives 0.54% (n = 310,000). AID 743445; in the data active = inhibition above about 50%
Glyco luc inh: N-linked glycosylation inhibition | D54 ERlucT glycosylation luciferase reporter, 24 h; percent of 100 nM tunicamycin response | reporter increase, % at 12.5 µM | AID 588692 | actives 0.23% (n = 360,000);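 active = mean luciferase reporter signal, scaled so untreated is 0 and the glycosylation-blocking control 100, at or above a set limit in every replicate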;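 also: luciferase carries N-glycosylation sites so blocking glycosylation raises the light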
CASP6 VEID inh: caspase-6 (human) enzyme inhibition; P55212; actives 0.53% (n = 350,000); inhibition, % at 12.5 µM; purified caspase-6, Z-VEID-R110 cleavage fluorescence;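 active = mean inhibition across replicates at least about 35%, with every replicate also reaching that limit, limit read from the data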
Target sequence (P55212 24-179 limits assumed): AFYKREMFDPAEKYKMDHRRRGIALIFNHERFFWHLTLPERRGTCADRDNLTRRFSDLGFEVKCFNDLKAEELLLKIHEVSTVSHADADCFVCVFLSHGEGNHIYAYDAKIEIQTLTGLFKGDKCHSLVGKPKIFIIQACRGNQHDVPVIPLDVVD
Target sequence (P55212 194-293 limits assumed): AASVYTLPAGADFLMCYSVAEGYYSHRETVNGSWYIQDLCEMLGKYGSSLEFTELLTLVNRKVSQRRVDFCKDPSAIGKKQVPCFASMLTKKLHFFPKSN
ALR H2O2 inh: inhibitors of human sulfhydryl oxidase ALR; inhibition, % (concentration not given with the values); P55789; actives 3.8% (n = 290,000); purified ALR, DTT oxidation, H2O2 HRP-luminol luminescence;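 active = mean replicate inhibition above about 79%, with every replicate also reaching it, limit read from the data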
Target sequence (P55789 whole entry, looked up): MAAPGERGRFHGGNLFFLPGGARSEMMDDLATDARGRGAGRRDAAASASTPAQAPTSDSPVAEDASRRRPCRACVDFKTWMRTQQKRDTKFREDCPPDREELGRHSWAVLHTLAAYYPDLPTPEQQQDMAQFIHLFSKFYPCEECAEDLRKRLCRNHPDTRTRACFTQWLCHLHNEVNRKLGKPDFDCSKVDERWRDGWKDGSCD
Mot1-301 SUMO: inhibitors of SUMOylation pathway: yeast Mot1-301 growth rescue | S. cerevisiae Mot1-301 growth rescue, ATP luminescence, 38.5C; percent above DMSO median, 100 means doubled | growth rescue, % at 18.8 µM | actives 1% (n = 320,000) | AID 2716;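 active = every valid replicate shows activation above 250% relative to neutral control wells; inactive = the rest, any valid replicate at or below 250%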
A number is an active result; 0 = inactive; - = not tested or not shown. This is a sample that favours compounds with a hit; in the whole collection about 3.9% have one here.

SMILES	CDK5 inh	NSD2 HMT inh	Glyco luc inh	CASP6 VEID inh	ALR H2O2 inh	Mot1-301 SUMO
Cc1cccc(Sc2c([N+](=O)[O-])ncn2C)c1	0	0	0	-	98	0
CCCS(=O)(=O)c1nnnn1-c1cccc(OC)c1	0	-	0	-	97.9	0
C[C@@H]1CN([C@@H](C)CO)C(=O)c2cc(-c3ccc(C(=O)N(C)C)cc3)cnc2O[C@H]1CN(C)C(=O)C1CC1	-	-	-	0	-	-
C=CCNCCCCOc1ccc(Br)cc1C	0	65.8	0	-	0	0
Nc1ccc(-c2cc(NC=O)c3ncc(-c4cccc(C(F)(F)F)c4)n3c2)cn1	-	0	28.6	0	-	-
O=C(NC1CCN(S(=O)(=O)c2ccc(Cl)cc2)CC1)c1cccnc1	0	0	0	0	0	0
Cc1c(OCc2nn[nH]n2)ccc2c3c(c(=O)oc12)CCCC3	0	0	0	-	0	0
COCCNC(=S)N/N=C(\C)c1ccc(O)cc1	0	0	0	-	98.9	0
O=C(NCC[C@H]1CC[C@@H](NS(=O)(=O)c2cccc(F)c2)[C@H](CO)O1)C1CCCCC1	-	-	-	0	-	-
C[C@@H]1CN([C@@H](C)CO)C(=O)c2c(c3ccccc3n2C)-c2ccccc2CO[C@@H]1CN(C)CC1CCCCC1	-	-	-	0	-	-
COc1ccc(NC(=O)CN(C)C(=O)CSc2ccc(Br)cc2)cc1	0	0	0	0	-	0
CS(=O)(=O)N1CCN=C1SCc1cccc(F)c1	0	0	0	0	81	0
COc1cc2c(cc1OC)C(c1ccc(N(C)C)cc1)CC(=O)N2 (centres undefined)	0	0	0	-	0	0
O=C(CSc1ccc2c(c1)OCCO2)Nc1ccc(Cl)cn1	0	0	0	-	89	0
CCN(CC)c1ccc(NS(=O)(=O)c2ccc(-c3ccc(=O)[nH]n3)o2)c(C)c1	0	0	0	0	100	0
O=C(CN1C(=O)NC2(CCCC2)C1=O)Nc1ccccc1N1CCCC1	0	0	0	0	99.1	0
O=C1CC(c2ccccc2)Sc2ccccc2N1 (centres undefined)	0	0	0	-	93.7	0
CC(C)(C)C(CCl)C(=O)NN=C(c1ccccc1)c1ccccc1 (centres undefined)	0	-	0	0	0	0
C[C@H](CO)N1C[C@H](C)[C@@H](CN(C)C(=O)C2CC2)Oc2cc(C#Cc3ccncc3)ccc2S1(=O)=O	-	-	-	0	-	-
COc1cc(/C=N/Nc2nc(N3CCCC3)nc(N3CCCC3)n2)ccc1O	0	0	0	-	99	0
CCOC(=O)N1CCN(C2=C(NS(=O)(=O)c3ccc(C)cc3)C(=O)c3ccccc3C2=O)CC1	0	64	0	-	0	0
O=C(Nc1ccc(N2CCN(c3ccc(O)cc3)CC2)cc1)Oc1ccccc1	0	0	0	0	0	0
Cc1cc2nc(Sc3c([N+](=O)[O-])nc(C)n3Cc3ccccc3)[nH]c2cc1C	0	-	0	0	97	0
COc1cc2c(cc1OC)[N+]([O-])=C(c1ccccc1)C2=O	-	0	-	0	-	-
c1ccc(CCn2nnnc2CN2CCc3ccccc32)cc1	0	0	0	-	99	-
SMILES	CDK5 inh	NSD2 HMT inh	Glyco luc inh	CASP6 VEID inh	ALR H2O2 inh	Mot1-301 SUMO
O=C(CNC(=S)NC(=O)c1ccccc1)c1ccccc1	0	0	0	-	78.6	0
COc1ccc(S(=O)(=O)Nc2ccc3c(c2)CC(=O)N([C@H](C)CO)C[C@@H](C)[C@@H](CN(C)S(C)(=O)=O)O3)cc1	-	-	-	0	-	-
COc1ccc(-c2cc(CS(=O)(=O)c3ccccc3)on2)cc1	0	0	0	0	0	0
COc1ccc(/C=C2\C(=O)NC(=O)c3ccccc32)cc1OC	0	-	0	93	-	-
COc1cccc(NC(=O)COC(=O)c2c(NC(C)=O)sc(C)c2C)c1	0	0	0	0	-	0
CCCC#Cc1ccc2c(c1)O[C@@H](CN(C)C(=O)CN(C)C)[C@@H](C)CN([C@@H](C)CO)S2(=O)=O	-	-	-	0	-	-
CC1CCN(C(=O)c2ccc3c(c2NCCO)C(=O)c2ccccc2C3=O)CC1	0	-	0	-	0	0
Nc1nc(-c2ccccc2Br)cs1	0	0	0	-	98	0
CC(=O)NNC(=O)c1sc(=S)n2c1[nH]c(=O)c1sccc12	0	0	0	0	-	0
COc1ccc(N2CC(NC(=O)N3CCN(c4ccccc4)CC3)CC2=O)cc1 (centres undefined)	0	0	0	0	97	0
CCOc1ccc(OCCC(=O)OCC(=O)Nc2cc(C)nn2-c2ccccc2)cc1	0	0	0	0	0	0
CC(C)c1ccc(NCCC(=O)c2ccc(Br)cc2)cc1	0	0	0	-	0	324
O=C(Nc1ccccc1N1CCOCC1)c1ccc2nc[nH]c2c1	0	0	27	0	-	-
COc1ccc(C)cc1NC(=S)NNC(=O)c1ccccc1Cl	0	0	0	-	77.2	0
C=CCNC(=O)CC1Nc2c3ccccc3nc(=S)n2C1=O (centres undefined)	0	-	0	0	95	0
C[C@H](CO)N1C[C@H](C)[C@H](CN(C)C)Oc2ccc(NC(=O)CCCCCC(=O)Nc3ccccc3N)cc2C1=O	-	-	-	0	-	-
COc1ccc(NC2CCCN(C(=O)c3ccc(C(C)=O)cc3)C2)cc1 (centres undefined)	0	0	0	0	98	0
Nc1ccc(Oc2ccc3c(c2)OCO3)cc1	0	0	0	0	99	0
CCCNC(=O)N(C)C[C@H]1Oc2ncc(C#CC3(O)CCCC3)cc2C(=O)N([C@H](C)CO)C[C@@H]1C	-	-	-	0	-	-
C[C@@H]1CN([C@H](C)CO)S(=O)(=O)c2ccc(-c3ccccc3)cc2O[C@H]1CN(C)Cc1cccc(F)c1	-	-	-	0	-	-
C[C@@H]1CN([C@H](C)CO)C(=O)c2cc(-c3ccccc3F)cnc2O[C@@H]1CN(C)C(=O)C1CC1	-	-	-	0	-	-
c1ccc2c(Oc3ccc4c(c3)OCO4)nncc2c1	0	0	0	-	0	0
CCOc1ccc(-n2c(Cc3cc(=O)[nH]c(=O)[nH]3)nnc2SC(C)C(=O)OC)cc1 (centres undefined)	0	-	0	0	93	0
Cc1ccc(SCC(=O)NC2CCS(=O)(=O)C2)cc1C (centres undefined)	0	0	0	0	99.1	0
C=CCOc1c(OC)cc(/C=N/Nc2cccc(C(=O)O)c2)c(Br)c1Br	0	0	0	42.6	-	0
SMILES	CDK5 inh	NSD2 HMT inh	Glyco luc inh	CASP6 VEID inh	ALR H2O2 inh	Mot1-301 SUMO
COc1ccc(OC)c(/C=N/NC(=O)c2ccc3nc[nH]c3c2)c1	0	0	0	0	0	0
Cc1noc(C)c1NC(=O)Nc1ccc2c(c1)C(=O)N([C@H](C)CO)C[C@@H](C)[C@H](CN(C)S(=O)(=O)c1ccc(Cl)cc1)OCCCC[C@@H](C)O2	-	-	-	0	-	-
CC1=NN(C(N)=S)C(=O)C1N=Nc1cccc(Cl)c1 (centres undefined)	0	0	0	0	90	0
O=C(CCN1CCCCO1)N1CCCC(N2CCN(c3ccc(F)cc3)CC2)C1 (centres undefined)	-	0	0	0	97	0
COc1ccc(OC)c(NC(=O)c2cc3c(=O)n4ccccc4nc3n2C)c1	0	0	0	0	-	0
COc1ccccc1Cn1c(C(C)C)nc2ccccc21	0	0	0	0	0	0
C[C@H](CO)N1C[C@H](C)[C@@H](CN(C)C(=O)Cc2ccccn2)Oc2ncc(C#C[C@@H](C)O)cc2C1=O	-	-	-	0	-	-
